Values joined by “and” are separate entries in the source; they are usually repeats but may differ in a detail not shown here. Equal entries are not always repeated. A number with no mark means an inactive call. No rule for the calls is given here. Non-standard residues stand in square brackets, D forms with d. Residues, ends and D or L forms follow the SMILES beside them. Orn = NCCC[CH](N)C(=O)O
system: Aerobactin synthetase IucA (Klebsiella pneumoniae hvKP1); test: IucA enzyme inhibition, primary screen, biochemical, Spectrum library (AID 1346200); settings: malachite green pyrophosphate, A620, at 8 µM, stronger effect = lower value;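 also: 100% = wells without compound and 0% = wells lacking enzyme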

Compound	activity remaining
COc1ccc(-c2c(O)c3c(OC)c4c(cc3oc2=O)OC(C)(C)CC4)cc1	99.1%
CC(C)CC1NC(=O)C(CCCN)NC(=O)C(C(C)C)NC(=O)C2CCCN2C(=O)C(Cc2ccccc2)NC(=O)C(CC(C)C)NC(=O)C(CCCN)NC(=O)C(C(C)C)NC(=O)C2CCCN2C(=O)C(Cc2ccccc2)NC1=O (stereo not given) (cyclo(FPV[Orn]LFPV[Orn]L); configuration not given here)	122%
CCC1OC(=O)[C@H](C)C(=O)[C@H](C)[C@@H](OC2O[C@H](C)C[C@H](N(C)C)[C@H]2O)[C@](C)(OC)C[C@@H](C)C(=O)[C@H](C)[C@H]2N(CCCCn3cnc(-c4cccnc4)c3)C(=O)OC12C (stereo not given in full)	121%
C=C(C)C1CC=C(CO)CC1 (stereo not given)	117%
CC1=C2[C@@H](CC1)[C@@H](C)CC[C@@H]2/C=C(\C)C(=O)O	113%
COc1ccc(-c2coc3c(O)c(OC)ccc3c2=O)cc1	115%
Cc1cc(O)c2c(c1O)C(=O)c1c(O)cc(C)c(O)c1C2=O	100%
CC(=O)c1cc2c(cc1O)OC(C)(C)C=C2	96.6%
COc1c2ccoc2c(OC)c2oc(=O)ccc12	121%
C=CC(C1=CC(=O)C(OC)=CC1=O)c1ccc(O)cc1 (stereo not given)	120%
CC(=O)OCC(=O)[C@@]1(O)CCC2C3CCC4=CC(=O)CC[C@]4(C)[C@@]3(F)[C@@H](O)C[C@@]21C (stereo not given in full)	91.4%
CC1(C)S[C@@H]2[C@H](NC(=O)COc3ccccc3)C(=O)N2[C@H]1C(=O)O	96.2%
O=C(O)c1ccccc1Nc1cccc(C(F)(F)F)c1	116%
OC[C@@H](O)C(O[C@@H]1O[C@H](CO)[C@H](O)[C@H](O)[C@H]1O)[C@H](O)[C@@H](O)CO (stereo not given in full)	116%
COc1c(O)cccc1O	87.7%
CCOC(=O)C(Cc1ccc(O)cc1)NC(C)=O (stereo not given)	98.7%
Cc1onc(-c2ccccc2)c1-c1ccc(S(N)(=O)=O)cc1	103%
CC(C)(Oc1ccc(CCNC(=O)c2ccc(Cl)cc2)cc1)C(=O)O	96.6%
CC1=CC(=O)c2ccccc2C1=O	117%
N[C@H](C(=O)O)[C@@H]1CC(Cl)=NO1	112%

Compound	activity remaining
COc1c(Cl)ccc(Cl)c1C(=O)O	108%
O=C(O[C@@H]1Cc2c(O)cc(O)cc2O[C@@H]1c1ccc(O)c(O)c1)c1cc(O)c(O)c(O)c1	107%
CCOC(=O)c1ccc(N)cc1	113%
COc1cc2c(cc1OC)[C@@H]1C(=O)c3ccc4c(c3O[C@@H]1CO2)C=CC(C)(C)O4	118%
Cc1c(S(=O)(=O)O)oc2c1C(=O)C(=O)c1c-2ccc2c1CCCC2(C)C	127%
CN1C2CCC1CC(OC(=O)C(CO)c1ccccc1)C2 (stereo not given)	108%
CN1CCC(OC(c2ccccc2)c2ccccc2)CC1	108%
COc1cc(S(C)=O)ccc1-c1nc2ncccc2[nH]1 (stereo not given)	108%
Cc1cc(=O)n(-c2ccccc2)n1C	110%
CC(C)(C)NC[C@H](O)c1ccc(O)c(CO)c1	112%
CCC(=O)OC1[C@@H]2CC3=C4CC(=O)O[C@@H](c5ccoc5)[C@]4(C)CCC3C(C)(C2=O)[C@@H](CC(=O)OC)C1(C)C (stereo not given in full)	121%
C1CCN2C[C@@H]3C[C@H](CN4CCCC[C@@H]34)[C@H]2C1	106% and 89.3%
COC1=CC(=O)C=C(OC)C1=O	99.1%
C[C@@H]1CC2C3CCC4=CC(=O)C=C[C@]4(C)[C@@]3(F)[C@@H](O)C[C@]2(C)[C@@]1(O)C(=O)COP(=O)(O)O (stereo not given in full)	114%
Nc1ccc(S(N)(=O)=O)cc1	116%
OCC(S)CS (stereo not given)	91.4%
Oc1ccc2c(c1)OCC1(O)Cc3cc(O)c(O)cc3C21 (stereo not given)	91.6%
CN1C(C)(C)CCCC1(C)C	82.7%
Cc1cc(O)cc(C)c1Cl	94.5%
CCCCOc1cc(C(=O)NCCN(CC)CC)c2ccccc2n1	103%

From PubChem BioAssay
